The values that follow come from PubChem BioAssay.

Test [1] is described as follows: antimalarial activity against Dd2 strain (AID 2302;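 active = growth inhibition above 50% at the single 2 µM test dose, taken to imply half-maximal potency below 2 µM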;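 note: 0% = DMSO untreated growth and 100% = chloroquine plus artemisinin killed control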). To be noted: P. falciparum Dd2 in RBCs, LDH growth readout, 72 h; at 2 µM; stronger effect = higher value.
Test [2] can be described thus: HepG2 cytotoxicity, primary screen, cytotoxicity control for P. falciparum antimalarial project, cell-based, ATP luminescence (AID 2303;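 active = inhibition above 50%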;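 note: 0% = DMSO wells and 100% = digitonin-killed cells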). Conditions: HepG2 viability, 24-48 h, at 10 µM, stronger effect = higher value.
Test [3] has as its target L-lactate dehydrogenase (Plasmodium falciparum (isolate CDC / Honduras)) (UniProt Q27743). The experiment in a line: PfLDH activity inhibition – cell lysate, 3D7 strain, counter-screen for P. falciparum growth inhibition project (AID 2304).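 Note: 0% = vehicle and 100% = reference inhibitor.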 Conditions: P. falciparum 3D7 crude extract, LDH APAD/NBT absorbance; at 2 µM; stronger effect = higher value. (The purpose of a counterscreen is to sort out artefacts and off-target activity.)

Test [4] in a line: inhibition of 3D7 malaria parasite growth – strain 3D7 (AID 2306).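 Note: 0% = DMSO wells and 100% = chloroquine plus artemisinin control wells.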 To be noted: P. falciparum 3D7 erythrocytic growth, LDH absorbance, 72 h; at 2 µM; stronger effect = higher value.
Test [5] concerns the target Calcium-dependent protein kinase 1 (Plasmodium falciparum (isolate 3D7)) (UniProt P62344). The experiment in a line: PfCDPK1 kinase inhibitors, biochemical, TCAMS library (AID 1159585; cut-off not given, nearly all actives have IC50 up to about 0.98 µM;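 note: inhibitors leave more ATP so luminescence rises with inhibition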). To be noted: recombinant PfCDPK1, Kinase-Glo ATP depletion luminescence. In general terms: In Kinase-Glo more light means more ATP remaining.
Test [6] deals with Plasmodium falciparum protein kinase 6 (PK6, PF3D7_1337100) (UniProt Q8IDW1). Put plainly: PfPK6 kinase inhibitors, biochemical, TCAMS library (AID 1159586). Conditions: recombinant PfPK6, Kinase-Glo ATP depletion luminescence.
Test [7] addresses Protein kinase 7 (PK7), Plasmodium falciparum 3D7 (PF3D7_0213400) (UniProt Q7YTF7). Put plainly: inhibition of Plasmodium PK7 catalytic activity – biochemical, TCAMS antimalarial set, Kinase-Glo luminescence (AID 1159587). To be noted: recombinant PfPK7, Kinase-Glo ATP depletion luminescence.
For test [8], the target named is Calcium-dependent protein kinase 4 (Plasmodium falciparum (isolate 3D7)) (UniProt Q8IBS5). Put plainly: PfCDPK4 kinase inhibitors, biochemical, TCAMS library (AID 1159588; cut-off not given, nearly all actives have IC50 up to about 0.91 µM). To be noted: recombinant PfCDPK4, Kinase-Glo ATP depletion luminescence.

Unmarked numbers belong to inactive results. For some of these results: Entries with a potency or affinity are not part of this list. Calls of active or inactive are those of the source. Unless noted, the rule behind the calls is not given here.

Calcium-dependent protein kinase 4 (Plasmodium falciparum (isolate 3D7)), sequence (Q8IBS5 whole entry, looked up): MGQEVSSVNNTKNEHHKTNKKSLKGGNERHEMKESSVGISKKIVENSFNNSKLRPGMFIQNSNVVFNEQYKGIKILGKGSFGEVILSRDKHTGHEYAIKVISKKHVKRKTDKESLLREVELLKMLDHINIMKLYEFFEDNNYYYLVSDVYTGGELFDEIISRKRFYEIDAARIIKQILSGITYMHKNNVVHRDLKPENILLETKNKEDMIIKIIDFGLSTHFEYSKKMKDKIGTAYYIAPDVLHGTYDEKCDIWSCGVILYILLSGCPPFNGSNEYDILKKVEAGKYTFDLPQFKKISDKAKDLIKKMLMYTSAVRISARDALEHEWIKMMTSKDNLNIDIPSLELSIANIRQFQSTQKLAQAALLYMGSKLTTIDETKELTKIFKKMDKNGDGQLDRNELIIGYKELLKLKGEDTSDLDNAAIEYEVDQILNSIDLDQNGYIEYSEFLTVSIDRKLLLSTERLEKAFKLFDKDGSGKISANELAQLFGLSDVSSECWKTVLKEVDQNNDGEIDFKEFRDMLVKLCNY
L-lactate dehydrogenase (Plasmodium falciparum (isolate CDC / Honduras)), sequence (Q27743 whole entry, looked up): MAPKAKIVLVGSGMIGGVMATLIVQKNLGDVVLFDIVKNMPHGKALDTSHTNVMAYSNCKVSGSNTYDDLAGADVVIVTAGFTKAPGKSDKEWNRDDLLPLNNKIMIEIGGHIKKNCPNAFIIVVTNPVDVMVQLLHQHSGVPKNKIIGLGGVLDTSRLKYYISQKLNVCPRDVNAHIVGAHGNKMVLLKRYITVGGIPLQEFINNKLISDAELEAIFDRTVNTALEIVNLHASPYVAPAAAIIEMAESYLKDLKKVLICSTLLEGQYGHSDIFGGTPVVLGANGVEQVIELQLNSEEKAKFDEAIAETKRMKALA
Calcium-dependent protein kinase 1 (Plasmodium falciparum (isolate 3D7)), sequence (P62344 whole entry, looked up): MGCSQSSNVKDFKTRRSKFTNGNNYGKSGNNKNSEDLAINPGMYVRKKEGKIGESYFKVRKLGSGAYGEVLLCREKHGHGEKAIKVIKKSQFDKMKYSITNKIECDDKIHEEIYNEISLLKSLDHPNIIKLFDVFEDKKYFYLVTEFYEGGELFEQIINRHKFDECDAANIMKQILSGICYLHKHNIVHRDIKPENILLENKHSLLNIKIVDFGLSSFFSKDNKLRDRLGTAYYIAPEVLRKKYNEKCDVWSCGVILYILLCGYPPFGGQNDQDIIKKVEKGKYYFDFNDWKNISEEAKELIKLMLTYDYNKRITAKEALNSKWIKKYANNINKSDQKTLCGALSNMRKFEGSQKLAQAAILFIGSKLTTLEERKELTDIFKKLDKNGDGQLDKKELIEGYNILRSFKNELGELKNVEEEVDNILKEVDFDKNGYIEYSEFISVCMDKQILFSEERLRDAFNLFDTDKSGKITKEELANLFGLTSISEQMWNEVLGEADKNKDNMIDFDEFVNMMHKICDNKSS
Protein kinase 7 (PK7), Plasmodium falciparum 3D7 (PF3D7_0213400), sequence (Q7YTF7 1-343): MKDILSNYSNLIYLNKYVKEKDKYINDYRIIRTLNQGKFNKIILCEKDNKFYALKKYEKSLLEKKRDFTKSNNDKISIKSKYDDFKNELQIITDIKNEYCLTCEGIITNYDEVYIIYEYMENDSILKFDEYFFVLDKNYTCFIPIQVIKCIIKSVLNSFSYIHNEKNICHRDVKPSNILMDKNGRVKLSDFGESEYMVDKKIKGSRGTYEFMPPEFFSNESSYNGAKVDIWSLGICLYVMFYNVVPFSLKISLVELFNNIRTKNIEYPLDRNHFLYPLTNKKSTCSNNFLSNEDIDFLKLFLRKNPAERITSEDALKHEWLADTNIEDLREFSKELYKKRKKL
Plasmodium falciparum protein kinase 6 (PK6, PF3D7_1337100), sequence (Q8IDW1 1-305): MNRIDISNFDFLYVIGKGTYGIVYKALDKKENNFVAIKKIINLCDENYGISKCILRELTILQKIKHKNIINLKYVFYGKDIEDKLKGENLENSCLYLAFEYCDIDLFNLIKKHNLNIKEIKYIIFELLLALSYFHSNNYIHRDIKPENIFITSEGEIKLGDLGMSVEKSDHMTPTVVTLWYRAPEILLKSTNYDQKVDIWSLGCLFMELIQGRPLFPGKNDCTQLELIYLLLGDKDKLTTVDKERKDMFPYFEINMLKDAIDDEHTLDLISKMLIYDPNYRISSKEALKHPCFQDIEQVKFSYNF

In the case of `CCOC(=O)CCCc1cc(NC2CCN(C)CC2)nc(Nc2ccc(OC)cc2)n1`, the growth inhibition in test [1] was 17%; in test [4], 99% (active). For the same molecule, the inhibition (usually the drop in the measured response relative to a control, in per cent) in test [2] was 41%; in test [3], -2%. The outcome in test [5], in test [6], in test [7] and in test [8] was inactive.
Take `O=C(Nc1ccc(Cn2ncc(N3CCCNCC3)c(Cl)c2=O)cc1)Nc1cc(F)cc(C(F)(F)F)c1`: the growth inhibition is 44% in test [1] and 101% (active) in test [4]. The inhibition was 35% in test [2] and 4% in test [3]. Further, the outcome in test [5], in test [6], in test [7] and in test [8] was inactive.
On to `COc1ccc(Nc2cc(C)nc(NCc3ccc4c(c3)OCO4)n2)cc1`, for which the figures for the growth inhibition in test [1] and in test [4] were 78% (active) and 99% (active), respectively. In addition, the inhibition in test [2] is 26%; in test [3], -2%. Further, the outcome in test [5], in test [6], in test [7] and in test [8] was inactive.
For `CN1CCN(c2ccc3nc(-c4ccc5nc(-c6ccc(O)cc6)[nH]c5c4)[nH]c3c2)CC1`, the growth inhibition in test [1] is 100% (active); in test [4], 99% (active). For the same molecule, the figures for the inhibition in test [2] and in test [3] were -11% and 3%, respectively. Also, the result in test [5], in test [6], in test [7] and in test [8] was inactive.
On to `C=CCN(c1nc(NC)nc(NCc2c(OC)cccc2OC)n1)C1CCCC1`, for which the figures for the growth inhibition in test [1] and in test [4] were 70% (active) and 85% (active), respectively. Moreover, the inhibition in test [2] is 18%; in test [3] it was -3%. Besides, the result in test [5], in test [6], in test [7] and in test [8] was inactive.
With `N#Cc1ccc2c(c1)CCN(CCC1CCC(NC(=O)/C=C/c3c[nH]c4ccc(F)cc34)CC1)CC2` (stereo not given), the growth inhibition in test [1] was 83% (active); in test [4], 101% (active). For the same molecule, the inhibition was 18% in test [2] and 4% in test [3]. Further, the outcome in test [5], in test [6], in test [7] and in test [8] was inactive.
Consider `O=C(Nc1ccc(F)c(Cl)c1)c1cc([N+](=O)[O-])cc2cn[nH]c12`, for which the growth inhibition in test [1] is 67% (active); in test [4], 100% (active). Further, the inhibition was 32% in test [2] and -4% in test [3]. Further, the result in test [5], in test [6], in test [7] and in test [8] was inactive.
In the case of `Oc1ccc(CCCNc2nc(NCc3ccccc3-c3ccccc3)nc(NC3CCNCC3)n2)cc1`, the growth inhibition in test [1] is 2%; in test [4], 97% (active). In addition, the inhibition was -1% in test [2] and 6% in test [3]. The outcome in test [5], in test [6], in test [7] and in test [8] was inactive.
In the case of `O=C(C=Cc1ccc(F)cc1)NC1CCC(CCN2CCc3ccc(-c4cnccn4)cc3CC2)CC1` (stereo not given), the growth inhibition in test [1] was 65% (active); in test [4], 99% (active). The inhibition in test [2] was 32%; in test [3], 1%. Further, the outcome in test [5], in test [6], in test [7] and in test [8] was inactive.
Consider `CCN1CCN(c2cc(C)c3cc(NC(=O)c4ccc(OC)c(OC)c4)ccc3n2)CC1`, for which the growth inhibition in test [1] was 23%; in test [4], 90% (active). Moreover, the values for the inhibition in test [2] and in test [3] were 28% and 1%, respectively. The outcome in test [5], in test [6], in test [7] and in test [8] was inactive.
Take `NC(=O)C1CCN(Cc2cccc(-c3cccc(-c4nc5ccc(F)cc5[nH]4)c3)c2)CC1`: the growth inhibition in test [1] was 7%; in test [4] it was 100% (active). The inhibition in test [2] is 15%; in test [3] it was 3%. Besides, the outcome in test [5], in test [6], in test [7] and in test [8] was inactive.
In the case of `Cn1nc(-c2cccc(CN[C@@H]3CCc4ccc(O)cc43)c2)c2cnc(NC3CCCC3)nc21`, the values for the growth inhibition in test [1] and in test [4] were 76% (active) and 100% (active), respectively. For the same molecule, the inhibition was 6% in test [2] and -2% in test [3]. In addition, the result in test [5], in test [6], in test [7] and in test [8] was inactive.
On to `O=C(Nc1cccc(CN2CCCN(CCc3ccccc3)CC2)c1)c1cc2ccccc2s1`, for which the results for the growth inhibition in test [1] and in test [4] were 39% and 93% (active), respectively. The inhibition in test [2] was 37%; in test [3] it was 4%. The result in test [5], in test [6], in test [7] and in test [8] was inactive.
As to `C#CCN(Cc1ccc2nc(N)[nH]c(=O)c2c1)c1ccc(C(=O)N[C@@H](CCC(=O)O)C(=O)O)cc1`, the figures for the growth inhibition in test [1] and in test [4] were 96% (active) and 95% (active), respectively. The inhibition was 45% in test [2] and 3% in test [3]. Also, the result in test [5], in test [6], in test [7] and in test [8] was inactive.
`COc1cc(CNC[C@@H](O)[C@H](Cc2ccccc2)NC(=O)c2cc(C3CCCC3)cc(N3CCCS3(=O)=O)c2)cc(OC)c1`: the growth inhibition in test [1] is 94% (active); in test [4], 95% (active). Further, the results for the inhibition in test [2] and in test [3] were 31% and 2%, respectively. Moreover, the outcome in test [5], in test [6], in test [7] and in test [8] was inactive.
Consider `O=C(NC1CC1)c1cnc(N2CCC(Oc3ccc(Cl)cc3)CC2)c(Cl)c1`, for which the figures for the growth inhibition in test [1] and in test [4] were 75% (active) and 86% (active), respectively. Moreover, the inhibition in test [2] was 12%; in test [3], -5%. The result in test [5], in test [6], in test [7] and in test [8] was inactive.
As to `Cc1cc(NN=Cc2ccc([N+](=O)[O-])cc2)c2ccc(F)cc2n1`, the results for the growth inhibition in test [1] and in test [4] were 22% and 101% (active), respectively. In addition, the inhibition in test [2] was -3%; in test [3], 0%. Further, the result in test [5], in test [6], in test [7] and in test [8] was inactive.
In the case of `c1ccc(-c2ccc(CNCCCNc3nc4ccccc4[nH]3)cc2)cc1`, the figures for the growth inhibition in test [1] and in test [4] were 0% and 95% (active), respectively. Also, the inhibition is 20% in test [2] and -4% in test [3]. The result in test [5], in test [6], in test [7] and in test [8] was inactive.
Take `Nc1cc(-c2cc3c(OCc4ccccc4)cccc3[nH]2)ccn1`: the growth inhibition was 15% in test [1] and 85% (active) in test [4]. The inhibition in test [2] was 23%; in test [3], 4%. Besides, the outcome in test [5], in test [6], in test [7] and in test [8] was inactive.
In the case of `CCCCOc1c(CCC)cc(Cc2cnc(N)nc2N)cc1CCC`, the results for the growth inhibition in test [1] and in test [4] were -2% and 97% (active), respectively. The inhibition in test [2] is 27%; in test [3], 2%. Also, the outcome in test [5], in test [6], in test [7] and in test [8] was inactive.
